# Measurements published in PubChem BioAssay (Tox21).
# Results filed as inconclusive are left out. A number with no mark means an inactive call. Calls of active or inactive are those of the source. Calls come from the whole dose curve; as a rule, active = well fitted curve in the direction sought with a large enough effect in the repeat runs; inconclusive = weak or mixed curves; inactive = no such curve, though single readings can be large; an effect the other way counts as inactive or inconclusive.
# Target: Nuclear receptor subfamily 1 group I member 2 (Homo sapiens) (UniProt O75469)
# Experiment: CYP3A4 induction through human pregnane X receptor (PXR) by small molecules, qHTS assay (AID 1346984)
# Conditions: DPX-2 HepG2 PXR, CYP3A4-luciferin luminescence, 24 h; series mostly up to 46.1 µM; activation: at the top concentration
# Summary of the method: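 After 24 h at 37C with compound, DPX-2 cells (HepG2, co-transfected PXR response element and CYP3A4 promoter-luciferase) got 3uM final P450-Glo Luciferin-IPA for 3 h; One-Glo luminescence followed.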
# % is set by controls: 0 for no effect and ±100 for the full control effect.
# Note: nearly all actives have a fitted effect of over 40% in size.
row,SMILES,activation [%]
1,CSCCC(N)C(=O)O (stereo unspecified),-2.26
2,CCCCCCCCCCCCCC(=O)OCC(COP(=O)([O-])OCC[N+](C)(C)C)OC(=O)CCCCCCCCCCCCC (stereo unspecified),-4.23

# Target: Nuclear receptor subfamily 1 group I member 2 (Homo sapiens) (UniProt O75469)
# Experiment: Human pregnane X receptor (PXR) activation by small molecules, qHTS assay (AID 1346985); note: potency is the fitted concentration of half-maximal effect
# Conditions: DPX-2 HepG2 CYP3A4-luciferase, 24 h; series mostly up to 38.3 µM; activation: at the top concentration
# Summary of the method: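 DPX-2 cells (HepG2 co-transfected with a PXR response element and a CYP3A4-promoter luciferase construct) were seeded at 2,000 per well, rested 5 hr at 37C, then exposed to DMSO-dissolved compounds for 24 hr. Activation was read as luciferase luminescence.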
SMILES,activation,Potency
c1ccc2c(c1)OCC(CN1CCCCC1)O2 (stereo unspecified),11.7%,
C[Se]CC[C@H](N)C(=O)O,-11.7%,
CN(Cc1ccccc1)Cc1ccccc1,-8.55%,
O=C1CC[C@@H](C(=O)N[C@H]2C[C@@H]2c2ccccc2)N1,2.12%,
FC(F)(F)COCC(F)(F)F,2.23%,
NC[C@H]1O[C@H](O[C@H]2[C@H](O)[C@@H](O[C@H]3O[C@H](CO)[C@@H](O)[C@H](N)[C@H]3O)[C@H](N)C[C@@H]2N)[C@H](N)C[C@@H]1O,-3.42% [at 17.1 µM],
CC[C@H]1OC(=O)C[C@@H](O)[C@H](C)[C@@H](O[C@@H]2O[C@H](C)[C@@H](O)[C@H](N(C)C)[C@H]2O)[C@@H](CCN2C[C@H](C)C[C@H](C)C2)C[C@@H](C)C(=O)/C=C/C(C)=C/[C@@H]1CO[C@@H]1O[C@H](C)[C@@H](O)[C@@H](OC)[C@H]1OC,-0.637%,
C=CC[N+]1([C@H]2C[C@H]3[C@@H]4CC[C@H]5C[C@H](O)[C@@H](N6CCOCC6)C[C@]5(C)[C@H]4CC[C@]3(C)[C@H]2OC(C)=O)CCCC1,0.428%,
c1ccc(-n2cnnn2)cc1,-4.91%,
NC(=O)c1cc[n+](CC2=C(C(=O)O)N3C(=O)[C@@H](NC(=O)C(c4ccccc4)S(=O)(=O)[O-])[C@H]3SC2)cc1 (stereo partly specified),7.82% [at 17.1 µM],
N#Cc1c(N(CC(=O)O)CC(=O)O)sc(C(=O)O)c1CC(=O)O,15.6%,
CN1C(=O)C[C@@H](C(=O)N[C@@H](Cc2cnc[nH]2)C(=O)N2CCC[C@H]2C(N)=O)NC1=O,-6.65%,
C[N+]1(CCCCC[N+]2(C)CCCC2)CCCC1,5.56%,
COC(=O)C(CN)c1c[nH]c2ccc(OC)cc12 (stereo unspecified),-8.27%,
CC(C)NCC1CCc2cc(CO)c([N+](=O)[O-])cc2N1 (stereo unspecified),1.3% [at 17.1 µM],
N[C@@H](Cc1cnc[nH]1)C(=O)O,7.09%,
N[C@H](CO)C(=O)O,3.45%,
C=C1[C@@H]2CC[C@@H](C2)C1(C)C,-9.1%,
Cc1cc(N)c2ccccc2[n+]1CCCCCCCCCC[n+]1c(C)cc(N)c2ccccc21,19.4% [at 17.1 µM],
CC(C)C[C@@H](NC(=O)[C@@H](O)[C@H](N)Cc1ccccc1)C(=O)O,4.12%,

SMILES,activation,Potency
CC[C@@H](C(=O)[C@@H](C)[C@@H](O)[C@H](C)CCc1ccc(C)c(O)c1C(=O)O)[C@H]1O[C@](CC)([C@H]2CC[C@](O)(CC)[C@H](C)O2)C[C@@H]1C,,8.91 µM (active)
CN[C@@H]1[C@@H](O[C@H]2O[C@H](CO)[C@@H](N)[C@H](O)[C@H]2O)O[C@H]2C[C@@H](N)[C@@H](O[C@H]3[C@H](O)[C@@H](O)[C@H](N)C[C@@H]3N)O[C@@H]2[C@@H]1O,-2.56% [at 17.1 µM],
CC(C)=CCC/C(C)=C/CC/C(C)=C/CC/C=C(\C)CC/C=C(\C)CCC=C(C)C,-3.17%,
CC(C)=CCC/C(C)=C/CC/C(C)=C/CC/C(C)=C/CC1=C(C)C(=O)c2ccccc2C1=O,22.8%,
CO/N=C(\C(=O)N[C@@H]1C(=O)N2C(C(=O)[O-])=C(C[n+]3ccc(N)n3CCO)CS[C@H]12)c1csc(N)n1,-6.83%,
CC1(C)C[C@@H]1C(=O)N/C(=C\CCCCSC[C@H](N)C(=O)O)C(=O)O,,inactive
CCCCCCCCCC(=O)NO,0.118%,
CC/C(=C(/CC)c1ccc(OP(=O)(O)O)cc1)c1ccc(OP(=O)(O)O)cc1,5.76%,
NCC1CCC(C(=O)O)CC1 (stereo unspecified),-4.01% [at 17.1 µM],
C=CCN1C(=O)C(CC(C)C)NC1=S (stereo unspecified),,inactive
Cc1ccc(C(C)(C)c2ccc(C)cc2)cc1,-0.94%,
O=C(O)[C@@H]1C[C@H](CP(=O)(O)O)CCN1,-6%,
CC[C@@H](C)[C@H](N)C(=O)O,-6.02%,
CCC(=O)OC(OP(=O)(CCCCc1ccccc1)CC(=O)N1C[C@H](C2CCCCC2)C[C@H]1C(=O)O)C(C)C (stereo partly specified),12.6%,
C[N+](C)(C)CCOP(=O)(O)OP(=O)([O-])OC[C@H]1O[C@@H](n2ccc(N)nc2=O)[C@H](O)[C@@H]1O,4.9%,
O=C(O)/C=C/C(O)c1ccc(Cl)cc1 (stereo unspecified),13.2%,
CCOC(=O)[C@H](CCc1ccccc1)N[C@@H](C)C(=O)N1[C@H](C(=O)O)C[C@H]2CCCC[C@@H]21,14.1%,
CSCCC(N)C(=O)O (stereo unspecified),1.51%,
CCCCCCCCCCCCCC(=O)OCC(COP(=O)([O-])OCC[N+](C)(C)C)OC(=O)CCCCCCCCCCCCC (stereo unspecified),-0.171%,
